Shown are actives, neighbours in structure and some others; about 3.8% of the full set was active somewhere.
IDH1 R132H inh = human IDH1 R132H inhibition; Potency, µM (series often up to 76.6 µM), for inactives: top-dose activity change, negative = inhibition, most hits filed as inhibitors; O75874; actives 0.093% (n = 390,000); IDH1-R132H enzyme, NADPH consumption, diaphorase/resazurin fluorescence; further: on the % scale 0 is the no-effect control and ±100 the full control effect; nearly all actives have a fitted effect of over 65% in size
Target sequence (O75874 whole entry R132H, stated change not applied): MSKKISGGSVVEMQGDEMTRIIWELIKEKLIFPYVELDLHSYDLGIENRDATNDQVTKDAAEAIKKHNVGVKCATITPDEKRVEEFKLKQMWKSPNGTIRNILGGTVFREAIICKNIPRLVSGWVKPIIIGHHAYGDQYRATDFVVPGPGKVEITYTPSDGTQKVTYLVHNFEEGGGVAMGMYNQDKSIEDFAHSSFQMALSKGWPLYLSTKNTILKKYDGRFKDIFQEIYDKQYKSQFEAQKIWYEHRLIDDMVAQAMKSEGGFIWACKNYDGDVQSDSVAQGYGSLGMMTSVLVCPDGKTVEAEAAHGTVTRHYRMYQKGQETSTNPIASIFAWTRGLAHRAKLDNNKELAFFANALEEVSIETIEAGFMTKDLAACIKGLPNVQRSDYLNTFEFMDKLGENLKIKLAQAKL
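IDH1-R132H (0.5 ug/mL dispensed) in pH 7.5 Tris buffer was preincubated 30 min with compound, then given a substrate mix of 0.016 mM NADPH and 2 mM alpha-KG for 80 min at room temperature; remaining NADPH was read by diaphorase/resazurin fluorescence.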
A549 viability = counter-screen for Nrf2 inhibitors: cytotoxicity in A549 cells. Potency, µM (doses to about 46 µM), without a hit: at the highest dose activity change, negative = cytotoxicity, usual class: inhibitors. actives 0.16% (n = 390,000). AID 504648. A549 ARE-Fluc cells, CellTiter-Fluor viability, 18-24 h; further: on the % scale 0 is the no-effect control and ±100 the full control effect
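A549 ARE_Fluc cells in 5% FBS OPTI-MEM were exposed to compounds in concentration-response for 18-24 h at 37 deg C. Viability was read by CellTiter-Fluor fluorescence (Ex 405/Em 525) after 30 min, before the luciferase read.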
ELG1 DNA repair = blocks ELG1-dependent DNA repair in HEK293T cells; HEK293T ELG1-luciferase reporter, luminescence, 16 h; DNA damage induced by 5-fluorouridine; Potency, µM (highest dose often 46.1 µM), inactives show at the highest dose activity change, negative = inhibition, hits mostly inhibitors; actives 2.3% (n = 330,000); further: on the % scale 0 is the no-effect control and ±100 the full control effect; nearly all actives have a fitted effect of over 55% in size
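Luminescence from the luciferase reporter, measured 30 min after ONE-Glo reagent at room temperature, was the read-out. Beforehand, 2,000 cells per well were exposed for 16 hr at 37 °C to 5-fluorouridine together with compound or vehicle.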
Nrf2 inh = Nrf2 pathway inhibition; A549 ARE-Fluc reporter, luciferase luminescence, 18-24 h; Potency, µM (doses to about 46 µM), for the others: at the top dose activity change, negative = inhibition, hits mostly inhibitors; actives 2.1% (n = 360,000); AID 504444; further: on the % scale 0 is the no-effect control and ±100 the full control effect; nearly all actives have a fitted effect of over 60% in size
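Two sequential reads on A549 ARE_Fluc cells exposed to compound for 18-24 h: a CellTiter-Fluor fluorescence read for viability, then a luciferase luminescence read for Nrf2/ARE activity.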
Nrf2 activator = activators of Nrf2 (ARE) signaling. Potency, µM (doses to about 46.1 µM), without a hit: top-dose activation, most hits filed as activators. AID 624171. AREc32 ARE-luciferase reporter (MCF7-derived line), luminescence, 24 h. actives 0.31% (n = 410,000); further: % of control where 0% means no effect; nearly all actives have a fitted effect of over 65% in size
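ARE-driven firefly luciferase activity in AREc32 cells measured after a 24 hr compound exposure at 37 deg C, using Steady-Glo reagent and a 30 min room-temperature hold.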
Starred values were filed as active, the others as inactive; [ ] = dose if it differs, or a comment. The call rests on the fitted dose curve; in most records, active means well fitted curve in the direction sought with a large enough effect; inconclusive means small, poorly fitted or top-dose-only effect, or another doubt; inactive means no such curve, though single readings can be large; an effect the other way counts as inactive or inconclusive. Potency means the concentration at half of the fitted maximal effect.

Screening CCOc1ccc(Oc2nc(Nc3ccc(C)cc3)nc(N(C)C)n2)nn1 returned IDH1 R132H inh -0.5%, A549 viability -12.3%, ELG1 DNA repair inconclusive, Nrf2 inh 20.6µM* and Nrf2 activator 0.2%.
COc1cccc2[nH]c3c(N4CCN(Cc5ccc6c(c5)OCO6)CC4)ncnc3c12 was read as ELG1 DNA repair 23.1µM*.
Screening Cc1ccc(S(=O)(=O)N2CCOCC2)cc1C(=O)NCCN1C(=O)S/C(=C\c2ccccc2Cl)C1=O returned IDH1 R132H inh -6.5%, A549 viability -0.7%, ELG1 DNA repair 20.6µM*, Nrf2 inh inconclusive and Nrf2 activator 4.6%.
Screening CCOC(=O)C1CCCN(c2cc(C)nc3cc(-c4ccc(F)cc4)nn23)C1 (stereo not drawn) returned IDH1 R132H inh 9.0%, A549 viability 1.6%, ELG1 DNA repair inconclusive, Nrf2 inh -11.4% and Nrf2 activator 0.3%.
O=C(Nc1nnc(C2CC2)o1)c1ccc(S(=O)(=O)N2CCCCC2)cc1 was read as IDH1 R132H inh -11.2%, A549 viability -6.4%, ELG1 DNA repair 16.5%, Nrf2 inh inconclusive and Nrf2 activator -0.5%.
For Cc1ccc(C)c(-c2cc(C(=O)Nc3sc(C)c(C)c3C(N)=O)c3ccccc3n2)c1 the results were IDH1 R132H inh 0.2%, A549 viability -28.0%, ELG1 DNA repair 18.4µM*, Nrf2 inh inconclusive and Nrf2 activator -0.2%.
For CC(=O)c1cc(-c2ccc(F)cc2)n(CC(=O)NCc2ccc(C)cc2)c1C the results were IDH1 R132H inh -8.8%, A549 viability 11.5% and Nrf2 activator 0.5%.
For CC(=O)c1ccc(-c2ccc([C@H]3[C@@H]4C=CCC[C@@]4(C)C(=O)N3Cc3ccccc3)c(F)c2)cc1 the results were IDH1 R132H inh 3.0%, A549 viability -28.0%, ELG1 DNA repair inconclusive, Nrf2 inh 23.1µM* and Nrf2 activator -0.8%.
`Cc1ccc(-c2noc(-c3cccs3)n2)cc1` gave IDH1 R132H inh 7.4%, A549 viability -5.1%, ELG1 DNA repair inconclusive, Nrf2 inh inconclusive and Nrf2 activator 11.2µM*.
CCCCNC(=O)C1CCC(CNS(=O)(=O)c2ccc(Cl)cc2)CC1 (stereo not drawn) was read as IDH1 R132H inh 7.7%, A549 viability 0.0% and Nrf2 activator 0.1%.
Screening COc1ccc(C2c3c(-c4ccccc4O)n[nH]c3C(=O)N2CCc2ccc(OC)c(OC)c2)cc1 (stereo not drawn) returned IDH1 R132H inh 1.6%, A549 viability -10.8%, ELG1 DNA repair 2.82µM*, Nrf2 inh -9.4% and Nrf2 activator 2.1%.
For CCOC(=O)c1c(C)nc(-c2ccccc2)nc1N the results were IDH1 R132H inh 5.8%, A549 viability -14.9%, ELG1 DNA repair inconclusive, Nrf2 inh inconclusive and Nrf2 activator 12.6µM*.
`CC1CCc2cc(F)cc3c(O)c(C(=O)NCC4CCCO4)c(=O)n1c23` (stereo not drawn) gave IDH1 R132H inh 7.4%, A549 viability -6.7%, ELG1 DNA repair 23.4%, Nrf2 inh 16.4µM* and Nrf2 activator -0.6%.
COCCCNC(=O)c1ccc2c(c1)N=C(C)c1c(C)ccc(C)c1S2 was read as IDH1 R132H inh -2.4%, A549 viability -11.3%, Nrf2 inh 18.6% and Nrf2 activator 0.8%.
COc1ccccc1CNC(=O)[C@H](C)N1C(=O)N2CCc3c([nH]c4ccccc34)[C@@]2(C)C1=O was read as IDH1 R132H inh 1.2%, A549 viability inconclusive, ELG1 DNA repair inconclusive, Nrf2 inh 23.1µM* and Nrf2 activator 5.6%.
Screening c1ccc2c(c1)nc(N1CCOCC1)c1ccccc12 returned IDH1 R132H inh 7.2%, A549 viability -0.5%, ELG1 DNA repair 4.2%, Nrf2 inh -26.9% and Nrf2 activator 0.3%.
O=C(c1ccc(Cl)cc1)N1CCN(c2ccnc3cc(Cl)ccc23)CC1 was read as IDH1 R132H inh -4.0%, A549 viability inconclusive, ELG1 DNA repair inconclusive, Nrf2 inh 20.6µM* and Nrf2 activator 2.5%.
`O=S(=O)(c1ccc(Cl)c(NC(=S)N/N=C/c2ccc(O)cc2)c1)N1CCOCC1` gave IDH1 R132H inh -7.7%, A549 viability -22.5%, ELG1 DNA repair 23.1µM*, Nrf2 inh 16.4µM* and Nrf2 activator -2.7%.
For COc1ccc(Nc2nc3ccccc3nc2NS(=O)(=O)c2ccc(NC(C)=O)cc2)cc1 the results were IDH1 R132H inh 0.2%, A549 viability -6.8%, ELG1 DNA repair inconclusive, Nrf2 inh -17.7% and Nrf2 activator -0.7%.
Screening CSc1ccc(CNC(=O)c2ccccc2NC(=O)c2nsc3ccccc23)cc1 returned IDH1 R132H inh 0.0%, A549 viability 16.0% and Nrf2 activator 5.3%.
`Cc1ccc(Nc2nc(N)nc(CN3CCN(Cc4ccc5c(c4)OCO5)CC3)n2)cc1C` gave IDH1 R132H inh -7.5%, A549 viability 0.8%, ELG1 DNA repair 13µM*, Nrf2 inh 3.4% and Nrf2 activator 2.5%.
Cc1cc2c(Nc3cccc(O)c3)ncnc2s1 was read as IDH1 R132H inh 2.2%, A549 viability 1.8%, ELG1 DNA repair 4.6%, Nrf2 inh 1.6% and Nrf2 activator 5.0%.
CC(C)Oc1ccc(CNC(=O)CCCn2c(=O)c3cccn3c3cccnc32)cc1 was read as IDH1 R132H inh 12.0%, A549 viability 2.4%, Nrf2 inh -26.8% and Nrf2 activator 3.8%.
Screening COC(=O)C1=C(C)NC(=S)N(C(C)=O)C1c1ccc(OC)c(OC)c1 (stereo not drawn) returned IDH1 R132H inh 3.8%, A549 viability -12.9%, ELG1 DNA repair -5.4%, Nrf2 inh 14.6µM* and Nrf2 activator 0.2%.
Cc1noc(Cn2c(=O)c3ccccc3n(CC(=O)Nc3ccc(C(C)C)cc3)c2=O)n1 was read as IDH1 R132H inh 0.2%, A549 viability -0.9%, Nrf2 inh -26.8% and Nrf2 activator 3.8%.
COc1ccc(C(=O)NCc2nc(-c3cccc(C)c3)no2)cc1OC was read as IDH1 R132H inh -9.3%, A549 viability 8.5%, Nrf2 inh -28.8% and Nrf2 activator 4.7%.
COCCOC(=O)c1c(C)nc(SCC(=O)Nc2ccc(C)cc2)c(C#N)c1-c1ccco1 was read as IDH1 R132H inh -4.2%, A549 viability -2.0%, ELG1 DNA repair inconclusive, Nrf2 inh -4.6% and Nrf2 activator 0.2%.
`CCCCNC(=S)Nc1ccc([N+](=O)[O-])cc1` gave IDH1 R132H inh 2.0%, A549 viability inconclusive, ELG1 DNA repair -14.9%, Nrf2 inh 18.4µM* and Nrf2 activator 2.4%.
